What all share (assay): DAPPL (digital affinity profiling via proximity ligation, sequencing); 10 mM Tris-HCl pH 7.5, 50 mM NaCl, 1 mM DTT, 4% glycerol, room temperature, 30 min; GST-TFs on glutathione beads, 16-mer random dsDNA library, 0.1% formaldehyde crosslink after washing; high values mean tight binding
Common to all, as to conditions: protein: recombinant; tags: N-terminal GST; dsDNA, one strand shown

The target of one assay is T1, FLI1 (Homo sapiens, UniProt Q01543 1-452).
T1 sequence: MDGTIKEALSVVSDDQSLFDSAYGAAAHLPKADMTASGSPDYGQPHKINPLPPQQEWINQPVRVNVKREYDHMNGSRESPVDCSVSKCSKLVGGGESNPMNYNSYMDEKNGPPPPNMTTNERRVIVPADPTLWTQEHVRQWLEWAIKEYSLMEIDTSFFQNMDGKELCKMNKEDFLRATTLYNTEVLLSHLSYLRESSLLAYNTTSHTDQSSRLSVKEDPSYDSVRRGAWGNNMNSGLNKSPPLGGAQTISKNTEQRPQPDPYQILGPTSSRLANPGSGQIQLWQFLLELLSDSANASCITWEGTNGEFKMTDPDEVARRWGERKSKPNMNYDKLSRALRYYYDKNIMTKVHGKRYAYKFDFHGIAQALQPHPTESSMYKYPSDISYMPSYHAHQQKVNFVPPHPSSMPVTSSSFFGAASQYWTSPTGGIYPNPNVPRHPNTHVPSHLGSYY
The method, boiled down:
(§1)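 Human transcription factors carrying a GST fusion were produced in yeast, bound to glutathione beads, tagged with DNA barcodes and pooled together with a tag-only sample. Each pool was held with 200 nmole of a random double-stranded 16-mer DNA library in Tris/NaCl/DTT/glycerol buffer for 30 min at room temperature, then washed, crosslinked in 0.1% formaldehyde, proximity-ligated with BsaI/T4 ligase (1 h, 37 °C), PCR-amplified and sequenced on an Illumina NextSeq500. Binding signal is the read frequency of each hexamer for a given factor divided by its frequency in the tag-only sample.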

The target in a further assay is T2, ELK1 (Homo sapiens, UniProt P19419 1-428).
T2 sequence: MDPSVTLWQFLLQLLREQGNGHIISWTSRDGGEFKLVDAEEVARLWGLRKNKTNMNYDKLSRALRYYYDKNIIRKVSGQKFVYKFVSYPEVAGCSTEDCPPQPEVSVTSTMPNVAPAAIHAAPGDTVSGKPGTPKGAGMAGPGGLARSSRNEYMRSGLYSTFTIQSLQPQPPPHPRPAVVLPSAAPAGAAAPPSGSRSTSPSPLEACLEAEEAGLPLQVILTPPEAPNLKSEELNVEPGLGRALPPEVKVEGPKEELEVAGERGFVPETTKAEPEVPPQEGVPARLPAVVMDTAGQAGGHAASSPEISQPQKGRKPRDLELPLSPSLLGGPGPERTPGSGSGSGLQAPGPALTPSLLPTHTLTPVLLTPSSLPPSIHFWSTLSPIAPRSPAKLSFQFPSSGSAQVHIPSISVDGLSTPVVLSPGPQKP
The method, boiled down: as §1

The target in the next assay is T3, GABPA (Homo sapiens, UniProt Q06546 1-454).
T3 sequence: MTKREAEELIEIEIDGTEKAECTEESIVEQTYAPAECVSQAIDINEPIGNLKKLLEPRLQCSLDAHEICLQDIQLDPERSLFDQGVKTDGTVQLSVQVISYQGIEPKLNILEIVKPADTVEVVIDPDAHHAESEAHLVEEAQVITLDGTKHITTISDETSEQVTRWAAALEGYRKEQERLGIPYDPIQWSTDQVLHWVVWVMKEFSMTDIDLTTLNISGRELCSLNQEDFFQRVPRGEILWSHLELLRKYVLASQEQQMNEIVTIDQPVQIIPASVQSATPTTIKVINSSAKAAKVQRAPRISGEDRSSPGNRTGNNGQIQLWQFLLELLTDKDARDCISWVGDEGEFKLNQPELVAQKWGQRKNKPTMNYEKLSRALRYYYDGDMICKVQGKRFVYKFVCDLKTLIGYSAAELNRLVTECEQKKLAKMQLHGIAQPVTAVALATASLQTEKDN
The method, boiled down:
as §1

The next assay deals with T4, ERG (Homo sapiens, UniProt P11308 1-479).
T4 sequence: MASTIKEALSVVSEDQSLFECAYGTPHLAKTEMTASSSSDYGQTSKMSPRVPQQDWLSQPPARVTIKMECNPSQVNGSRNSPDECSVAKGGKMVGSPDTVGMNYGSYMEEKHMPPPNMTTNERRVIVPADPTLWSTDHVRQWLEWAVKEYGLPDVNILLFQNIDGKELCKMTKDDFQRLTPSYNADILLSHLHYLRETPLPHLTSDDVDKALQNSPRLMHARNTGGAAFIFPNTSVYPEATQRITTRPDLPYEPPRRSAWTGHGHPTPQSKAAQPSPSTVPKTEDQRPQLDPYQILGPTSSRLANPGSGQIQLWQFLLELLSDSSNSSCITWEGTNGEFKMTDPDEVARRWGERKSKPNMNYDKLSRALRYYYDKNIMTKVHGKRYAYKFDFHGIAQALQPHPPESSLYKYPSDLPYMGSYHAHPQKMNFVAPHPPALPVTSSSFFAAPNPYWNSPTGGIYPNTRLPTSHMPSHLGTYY
A digest of the protocol: as §1

The target in the next assay is ELF1 (Homo sapiens, UniProt P32519 1-619). The method, boiled down: as §1
Sequence of ELF1 (P32519 whole entry): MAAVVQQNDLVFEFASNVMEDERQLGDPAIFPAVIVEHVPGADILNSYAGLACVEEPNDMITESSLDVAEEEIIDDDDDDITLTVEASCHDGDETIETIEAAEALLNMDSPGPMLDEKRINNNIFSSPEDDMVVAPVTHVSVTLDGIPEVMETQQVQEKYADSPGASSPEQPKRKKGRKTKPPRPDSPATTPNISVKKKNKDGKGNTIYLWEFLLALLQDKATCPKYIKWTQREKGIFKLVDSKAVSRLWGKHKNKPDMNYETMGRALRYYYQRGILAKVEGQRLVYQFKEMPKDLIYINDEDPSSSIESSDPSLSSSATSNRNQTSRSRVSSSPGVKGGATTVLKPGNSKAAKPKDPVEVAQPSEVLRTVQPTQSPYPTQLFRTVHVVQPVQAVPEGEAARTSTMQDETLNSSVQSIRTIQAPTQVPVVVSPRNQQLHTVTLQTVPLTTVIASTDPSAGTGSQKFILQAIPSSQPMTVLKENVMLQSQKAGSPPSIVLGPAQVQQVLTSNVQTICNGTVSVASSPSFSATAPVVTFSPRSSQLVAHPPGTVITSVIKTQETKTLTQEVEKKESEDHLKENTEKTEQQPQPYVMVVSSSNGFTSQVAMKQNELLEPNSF
The next assay has as its target T5, EHF (Homo sapiens, UniProt Q9NZC4 1-300).
T5 sequence: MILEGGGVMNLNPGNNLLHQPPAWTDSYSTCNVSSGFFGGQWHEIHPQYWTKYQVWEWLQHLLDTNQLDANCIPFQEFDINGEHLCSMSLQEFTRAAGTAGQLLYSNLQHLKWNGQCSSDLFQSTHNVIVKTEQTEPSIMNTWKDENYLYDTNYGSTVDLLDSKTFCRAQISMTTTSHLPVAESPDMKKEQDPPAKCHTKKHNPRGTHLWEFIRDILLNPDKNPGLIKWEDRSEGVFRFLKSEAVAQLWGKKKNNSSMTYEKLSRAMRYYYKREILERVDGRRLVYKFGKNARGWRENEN
The method, boiled down:
as §1

The target in another assay is SPI1 (Homo sapiens, UniProt P17947 1-270). A digest of the protocol: as §1
Another assay addresses SPIB (Homo sapiens, UniProt Q01892 1-262). A digest of the protocol: as §1
The next assay concerns the target T6, ELK3 (Homo sapiens, UniProt P41970 1-407).
T6 sequence: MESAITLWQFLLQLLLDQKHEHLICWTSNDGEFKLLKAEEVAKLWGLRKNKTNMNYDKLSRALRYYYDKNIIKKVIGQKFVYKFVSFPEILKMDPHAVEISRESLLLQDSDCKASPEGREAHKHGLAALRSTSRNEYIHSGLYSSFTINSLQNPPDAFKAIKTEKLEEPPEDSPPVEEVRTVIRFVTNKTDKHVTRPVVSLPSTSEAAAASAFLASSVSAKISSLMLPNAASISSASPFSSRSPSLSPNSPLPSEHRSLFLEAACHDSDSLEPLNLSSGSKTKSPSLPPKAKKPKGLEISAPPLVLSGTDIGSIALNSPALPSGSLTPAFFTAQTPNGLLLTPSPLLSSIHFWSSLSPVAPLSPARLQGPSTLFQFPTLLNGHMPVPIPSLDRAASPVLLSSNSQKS
The method, boiled down: as §1

Sequence of SPIB (Q01892 whole entry): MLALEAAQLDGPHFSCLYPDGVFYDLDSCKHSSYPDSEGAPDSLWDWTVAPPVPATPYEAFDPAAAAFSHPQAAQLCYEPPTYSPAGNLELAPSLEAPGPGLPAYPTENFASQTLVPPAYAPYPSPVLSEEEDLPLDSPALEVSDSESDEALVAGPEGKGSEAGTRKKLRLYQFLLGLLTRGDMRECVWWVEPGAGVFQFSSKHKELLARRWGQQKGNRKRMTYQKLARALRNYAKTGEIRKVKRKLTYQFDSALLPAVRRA

In the case of CAAATA, the binding signal in the assay with FLI1 was 1.04 fold enrichment (6-mer frequency, TF over GST control); with ELK1, 1.13 fold enrichment (6-mer frequency, TF over GST control); in the assay with GABPA, 1.18 fold enrichment (6-mer frequency, TF over GST control); in the assay with ERG, 1.19 fold enrichment (6-mer frequency, TF over GST control); with ELF1, 1.17 fold enrichment (6-mer frequency, TF over GST control); with EHF, 1.14 fold enrichment (6-mer frequency, TF over GST control). In addition, the binding signal in the assay with SPI1 is 1.14 fold enrichment (6-mer frequency, TF over GST control); in the assay with SPIB it was 1.19 fold enrichment (6-mer frequency, TF over GST control); with ELK3 it was 1.11 fold enrichment (6-mer frequency, TF over GST control).
For the sequence CTTGGG, the binding signal in the assay with FLI1 was 1.24 fold enrichment (6-mer frequency, TF over GST control); with ELK1, 1.38 fold enrichment (6-mer frequency, TF over GST control); in the assay with GABPA, 1.36 fold enrichment (6-mer frequency, TF over GST control); in the assay with ERG, 1.29 fold enrichment (6-mer frequency, TF over GST control); with ELF1 it was 1.26 fold enrichment (6-mer frequency, TF over GST control); with EHF, 1.14 fold enrichment (6-mer frequency, TF over GST control). The binding signal in the assay with SPI1 was 1.29 fold enrichment (6-mer frequency, TF over GST control); in the assay with SPIB it was 1.39 fold enrichment (6-mer frequency, TF over GST control); in the assay with ELK3, 1.47 fold enrichment (6-mer frequency, TF over GST control).
In the case of TTGTAA, the binding signal was 1.32 fold enrichment (6-mer frequency, TF over GST control) in the assay with FLI1; 1.3 fold enrichment (6-mer frequency, TF over GST control) with ELK1; 1.24 fold enrichment (6-mer frequency, TF over GST control) with GABPA; 1.27 fold enrichment (6-mer frequency, TF over GST control) in the assay with ERG; 1.34 fold enrichment (6-mer frequency, TF over GST control) in the assay with ELF1; 1.34 fold enrichment (6-mer frequency, TF over GST control) in the assay with EHF. The binding signal with SPI1 is 1.3 fold enrichment (6-mer frequency, TF over GST control); with SPIB, 1.22 fold enrichment (6-mer frequency, TF over GST control); in the assay with ELK3, 1.08 fold enrichment (6-mer frequency, TF over GST control).
AACTTT: the binding signal in the assay with FLI1 was 1.38 fold enrichment (6-mer frequency, TF over GST control); with ELK1, 1.27 fold enrichment (6-mer frequency, TF over GST control); with GABPA it was 1.17 fold enrichment (6-mer frequency, TF over GST control); in the assay with ERG, 1.16 fold enrichment (6-mer frequency, TF over GST control); in the assay with ELF1, 1.23 fold enrichment (6-mer frequency, TF over GST control); with EHF, 1.18 fold enrichment (6-mer frequency, TF over GST control). The binding signal is 1.23 fold enrichment (6-mer frequency, TF over GST control) with SPI1; 1.32 fold enrichment (6-mer frequency, TF over GST control) with SPIB; 1.2 fold enrichment (6-mer frequency, TF over GST control) in the assay with ELK3.
With CTAGCT, the binding signal with FLI1 is 1.36 fold enrichment (6-mer frequency, TF over GST control); in the assay with ELK1, 1.37 fold enrichment (6-mer frequency, TF over GST control); with GABPA, 1.3 fold enrichment (6-mer frequency, TF over GST control); with ERG, 1.3 fold enrichment (6-mer frequency, TF over GST control); in the assay with ELF1, 1.31 fold enrichment (6-mer frequency, TF over GST control); with EHF, 1.29 fold enrichment (6-mer frequency, TF over GST control). In addition, the binding signal is 1.33 fold enrichment (6-mer frequency, TF over GST control) with SPI1; 1.34 fold enrichment (6-mer frequency, TF over GST control) in the assay with SPIB; 1.39 fold enrichment (6-mer frequency, TF over GST control) with ELK3.
On to TTTCTC, for which the binding signal with FLI1 was 1.64 fold enrichment (6-mer frequency, TF over GST control); with ELK1 it was 1.66 fold enrichment (6-mer frequency, TF over GST control); with GABPA it was 1.58 fold enrichment (6-mer frequency, TF over GST control); in the assay with ERG, 1.54 fold enrichment (6-mer frequency, TF over GST control); in the assay with ELF1, 1.62 fold enrichment (6-mer frequency, TF over GST control); with EHF, 1.59 fold enrichment (6-mer frequency, TF over GST control). In addition, the binding signal in the assay with SPI1 was 1.7 fold enrichment (6-mer frequency, TF over GST control); with SPIB, 1.63 fold enrichment (6-mer frequency, TF over GST control); with ELK3, 1.46 fold enrichment (6-mer frequency, TF over GST control).
Take TCTTAG: the binding signal with FLI1 was 1.22 fold enrichment (6-mer frequency, TF over GST control); in the assay with ELK1, 1.21 fold enrichment (6-mer frequency, TF over GST control); with GABPA, 1.22 fold enrichment (6-mer frequency, TF over GST control); in the assay with ERG, 1.15 fold enrichment (6-mer frequency, TF over GST control); in the assay with ELF1, 1.25 fold enrichment (6-mer frequency, TF over GST control); with EHF it was 1.21 fold enrichment (6-mer frequency, TF over GST control). Further, the binding signal is 1.13 fold enrichment (6-mer frequency, TF over GST control) in the assay with SPI1; 1.09 fold enrichment (6-mer frequency, TF over GST control) with SPIB; 1.11 fold enrichment (6-mer frequency, TF over GST control) with ELK3.
For TTCCAT, the binding signal in the assay with FLI1 is 1.38 fold enrichment (6-mer frequency, TF over GST control); with ELK1 it was 1.29 fold enrichment (6-mer frequency, TF over GST control); with GABPA, 1.22 fold enrichment (6-mer frequency, TF over GST control); with ERG, 1.25 fold enrichment (6-mer frequency, TF over GST control); in the assay with ELF1, 1.33 fold enrichment (6-mer frequency, TF over GST control); with EHF, 1.28 fold enrichment (6-mer frequency, TF over GST control). The binding signal in the assay with SPI1 is 1.34 fold enrichment (6-mer frequency, TF over GST control); with SPIB, 1.32 fold enrichment (6-mer frequency, TF over GST control); with ELK3, 1.28 fold enrichment (6-mer frequency, TF over GST control).

The values above are taken from publication PMC7862700, “An all-to-all approach to the identification of sequence-specific readers for epigenetic DNA modifications on cytosine”.
